Assay results: PubChem BioAssay
Activity calls are given as the source filed them. Unless noted, how the calls were made is not given here.

Experiments:
[1] = HepG2 liver cancer cell viability effects, profiling panel, resazurin fluorescence, 24 h, PK04 Diversity Set (AID 1172); details: higher = more signal
[2] = basal S. cerevisiae growth modulation, no modifier, primary screen, OD600, strain BY4716, 24 h, basal condition (AID 1173); details: OD600, 24 h, higher = more signal, called active from +8 up or from −8 down
[3] = MM1S myeloma cell viability, profiling panel, resazurin fluorescence, basal, 24 h, PK04 Diversity Set (AID 1174); details: higher = more signal, called active from +8 up or from −8 down;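 further: MM1S multiple myeloma cell line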
[4] = target: Dihydroorotate dehydrogenase (quinone), mitochondrial (Plasmodium falciparum (isolate 3D7)) (UniProt Q08210); experiment: PfDHODH enzyme inhibitors, primary screen, biochemical, C-terminal His tag, absorbance 600 nm (AID 1175); details: DCIP absorbance 600 nm, higher = more signal, called active from +8 up or from −8 down;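 further: recombinant parasite enzyme with a five histidine tag at its C terminus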
Dihydroorotate dehydrogenase (quinone), mitochondrial (Plasmodium falciparum (isolate 3D7)), sequence (Q08210 whole entry, looked up): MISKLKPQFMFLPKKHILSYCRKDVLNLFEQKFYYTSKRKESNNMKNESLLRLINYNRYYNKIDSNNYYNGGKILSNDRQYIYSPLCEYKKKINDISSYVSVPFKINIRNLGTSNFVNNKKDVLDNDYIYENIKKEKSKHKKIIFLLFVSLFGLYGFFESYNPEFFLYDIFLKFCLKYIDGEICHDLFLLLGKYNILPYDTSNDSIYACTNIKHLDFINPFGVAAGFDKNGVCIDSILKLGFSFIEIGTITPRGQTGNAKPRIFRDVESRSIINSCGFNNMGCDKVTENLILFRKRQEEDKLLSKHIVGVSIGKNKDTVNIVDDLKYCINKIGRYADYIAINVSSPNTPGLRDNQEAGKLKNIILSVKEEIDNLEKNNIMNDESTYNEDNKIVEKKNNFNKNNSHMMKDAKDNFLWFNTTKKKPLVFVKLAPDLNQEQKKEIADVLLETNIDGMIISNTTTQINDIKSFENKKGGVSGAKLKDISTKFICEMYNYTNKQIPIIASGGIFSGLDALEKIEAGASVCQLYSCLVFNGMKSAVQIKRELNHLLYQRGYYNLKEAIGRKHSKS

[5] = P. aeruginosa biofilm formation inhibitors, primary screen, strain PAO1, LB-PBS medium, absorbance 600 nm (AID 1176); details: P. aeruginosa PAO1 growth/biofilm, A600, 12 h; higher = more signal
[6] = S. cerevisiae RM11-1a growth modifiers, primary screen, strain RM11-1a, OD600, basal, 24 h (AID 1177); details: OD600, 24 h, higher = more signal, called active from +8 up or from −8 down;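 further: cultures grown under basal conditions with no added stressor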
[7] = E. coli acrAB mutant growth effects, primary screen, E. coli filamentation inducers, strain DRC39, OD650, 24 h (AID 1178); details: higher = more signal, called active from +8 up or from −8 down;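 further: growth measured as culture turbidity by optical density at 650 nm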
[8] = E. coli acrAB mutant growth effects, primary screen, E. coli filamentation inducers, strain DRC39, OD650, 48 h (AID 1179);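 further: screen aims at cell division blockers that make cells filament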; details: E. coli DRC39 delta-acrAB growth, higher = more signal, called active from +8 up or from −8 down
[9] = RPMI8226 myeloma cell viability, profiling panel, resazurin fluorescence, basal, 24 h, PK04 Diversity Set (AID 1180); details: higher = more signal;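 further: RPMI8826 multiple myeloma cell line at 5000 cells per well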
[10] = target: E3 ubiquitin-protein ligase XIAP (Homo sapiens) (UniProt P98170); experiment: XIAP binders, primary screen, biophysical, small-molecule microarray, fluorescence 635 nm (AID 1181); details: small-molecule microarray binding, higher = more signal;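 further: score merges 667 nm emission and signal to noise over triplicate slides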
E3 ubiquitin-protein ligase XIAP (Homo sapiens), sequence (P98170 whole entry, looked up): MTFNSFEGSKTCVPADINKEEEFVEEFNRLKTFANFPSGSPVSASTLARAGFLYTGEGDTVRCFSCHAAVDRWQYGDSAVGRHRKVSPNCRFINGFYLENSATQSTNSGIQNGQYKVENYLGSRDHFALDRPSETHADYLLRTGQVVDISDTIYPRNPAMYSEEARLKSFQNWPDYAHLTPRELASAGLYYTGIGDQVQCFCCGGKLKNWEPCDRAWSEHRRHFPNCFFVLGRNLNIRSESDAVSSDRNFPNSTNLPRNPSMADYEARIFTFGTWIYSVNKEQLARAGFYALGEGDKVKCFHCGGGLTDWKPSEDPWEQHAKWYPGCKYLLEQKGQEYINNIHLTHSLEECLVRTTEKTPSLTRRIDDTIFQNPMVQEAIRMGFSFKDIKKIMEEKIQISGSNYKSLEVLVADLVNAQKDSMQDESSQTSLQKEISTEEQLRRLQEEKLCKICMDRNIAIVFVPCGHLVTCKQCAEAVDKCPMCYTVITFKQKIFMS

[11] = tested on: XIP peptide (Xip251-270) binding; experiment: small-molecule binders of XIP peptide, primary screen, biochemical, small-molecule microarray, fluorescence 635/667 nm, 0.1 µg/mL protein (AID 1182); details: fluorescent protein binding, 635 nm, higher = more signal, called active from +8 up or from −8 down
XIP peptide (Xip251-270) = experiment: small-molecule binders of XIP peptide, primary screen, biochemical, small-molecule microarray, fluorescence 635/667 nm, 0.5 µg/mL protein (AID 1183); details: small-molecule microarray binding, fluorescence 635 nm; higher = more signal
[12] = Plasmodium falciparum growth inhibition, primary screen, strain 3D7, DAPI fluorescence, 100 nL (AID 1184);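 further: parasites grown inside human red blood cells in medium with human serum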; details: P. falciparum 3D7 growth, 3 d, higher = more signal
[13] = target: Homeobox protein Hox-A13 (Mus musculus) (UniProt Q62424); experiment: inhibitors of HoxA13-DNA binding, primary screen, biochemical, fluorescence polarization, labeled oligonucleotide (AID 1185); details: 15 min, higher = more signal, called active from +8 up or from −8 down
Homeobox protein Hox-A13 (Mus musculus), sequence (Q62424 whole entry, looked up): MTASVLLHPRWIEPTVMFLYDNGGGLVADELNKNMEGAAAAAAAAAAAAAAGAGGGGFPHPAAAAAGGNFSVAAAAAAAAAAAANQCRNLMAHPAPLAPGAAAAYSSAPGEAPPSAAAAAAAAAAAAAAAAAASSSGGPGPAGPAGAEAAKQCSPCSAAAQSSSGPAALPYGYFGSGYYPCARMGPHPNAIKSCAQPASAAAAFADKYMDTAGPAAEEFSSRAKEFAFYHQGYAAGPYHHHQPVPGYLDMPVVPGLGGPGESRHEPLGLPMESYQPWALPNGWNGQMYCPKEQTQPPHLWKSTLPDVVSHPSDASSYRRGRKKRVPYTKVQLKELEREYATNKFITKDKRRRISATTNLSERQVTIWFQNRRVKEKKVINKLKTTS

[14] = inhibitors of hydroxyurea-induced Chk1 phosphorylation, primary screen, imaging, HeLa, phospho-Chk1 antibody, percent positive cells (AID 1186); details: hydroxyurea-induced phospho-Chk1 immunofluorescence imaging, higher = more signal
[15] = inhibitors of hydroxyurea-induced Chk1 phosphorylation, primary screen, imaging, HeLa, phospho-Chk1 nuclear intensity (AID 1187); details: hydroxyurea-induced phospho-Chk1 immunofluorescence imaging, higher = more signal

Compound	z-score [1]	z-score [2]	z-score [3]	composite z-score [4]	z-score [5]	z-score [6]	z-score [7]	z-score [8]	z-score [9]	composite z-score [10]	composite z-score [11]	composite z-score (XIP peptide (Xip251-270))	z-score [12]	z-score [13]	z-score [14]	z-score [15]
COc1ccc(C(=O)O[C@H]2CC[C@]3(C)C4=C(CCC3C2(C)C)[C@]2(C)CC[C@H]([C@H](C)CCCC(C)C)[C@@]2(C)CC4)cc1 (some centres undefined)	1.09	1.77 (inactive)	0.873 (inactive)	-1.74 (inactive)	0.814 (inactive)	-1.09 (inactive)	1.25 (inactive)	1.11 (inactive)	1.37	-0.142	-0.674 (inactive)	0.0738	0.148	-1.08 (inactive)	-0.975 (inactive)	-1.15 (inactive)
C=CCOC(=O)[C@H]1[C@@H]2C(=O)O[C@@H](c3ccccc3)[C@@H](c3ccccc3)N2[C@@H](c2ccc(OCCOC(=O)[C@@H]3C[C@@H]4C(=O)N[C@@H](CCCC[N+](C)(C)C)C(=O)N4[C@@H]3c3ccc(O)cc3)cc2)[C@]12C(=O)Nc1ccccc12	0.863	-3.17 (inactive)	0.844 (inactive)	-2.77 (inactive)	0.988 (inactive)	0.545 (inactive)	0.0865 (inactive)	-0.661 (inactive)	1.16	0.0055	0.543 (inactive)	0.637	0.327	6.39 (inactive)	-0.75 (inactive)	-0.282 (inactive)
CN1C(=O)C2C=CC(C(O)c3ccc(I)cc3)N(N3CCCCC3)C2C1=O (centres undefined)	-1.17	-3.86 (inactive)	-2.13 (inactive)	0.0552 (inactive)	0.338 (inactive)	-0.0818 (inactive)	-0.709 (inactive)	-1.11 (inactive)	-1.26	0.33	0.405 (inactive)	0.771	-0.378	-4.82 (inactive)	0.151 (inactive)	-0.062 (inactive)
CCCCC(=C=CC[C@@H](O)c1ccccc1OCCO)CCO	-0.202	-2.07 (inactive)	0.684 (inactive)	-0.782 (inactive)	0.118 (inactive)	0.853 (inactive)	0.132 (inactive)	-0.0575 (inactive)	-0.552	-0.24	-0.247 (inactive)	0.357	-1.6	-3.19 (inactive)	0.525 (inactive)	0.585 (inactive)
[N-]=[N+]=NCc1ccccc1C[C@@]1(C(=O)NCC(O)CO)N=C(c2ccc(OCCCO)cc2)O[C@@H]1c1ccccc1N=[N+]=[N-] (some centres undefined)	-2.35	-0.927 (inactive)	-2.87 (inactive)	2.22 (inactive)	1.35 (inactive)	0.977 (inactive)	0.707 (inactive)	-0.506 (inactive)	-2.85	0.1	1.78 (inactive)	0.384	-2.37	-1.72 (inactive)	-0.0225 (inactive)	0.105 (inactive)
C=C(CCCC)C(=O)CC[C@H](OC(=O)c1cccnc1)c1ccccc1OCCO	0.619	-0.716 (inactive)	-2.19 (inactive)	-0.363 (inactive)	-0.317 (inactive)	-1.61 (inactive)	0.836 (inactive)	-0.0762 (inactive)	-2.29	0.0374	0.0328 (inactive)	0.222	-3.02	-5.25 (inactive)	-1.12 (inactive)	-0.27 (inactive)
CN(C)CCCNC(=O)[C@@]1(C)c2ccccc2C(=O)N(Cc2cc(F)cc(C(F)(F)F)c2)[C@H]1c1ccc(CO)cc1	0.101	-0.84 (inactive)	0.079 (inactive)	-0.478 (inactive)	0.264 (inactive)	-1.11 (inactive)	0.706 (inactive)	-0.175 (inactive)	-0.406	-0.0079	-0.55 (inactive)	-0.114	-0.809	-2.15 (inactive)	0.0595 (inactive)	0.121 (inactive)
COCC(=C=CC[C@H](O)c1ccccc1OCCO)C[C@H](O)c1cc(Cl)cc(Cl)c1O	-1.18	-19 (active)	-0.627 (inactive)	-9.33 (active)	-0.0828 (inactive)	-22.2 (active)	0.275 (inactive)	0.0273 (inactive)	-0.207	-0.0559	0.549 (inactive)	0.736	-0.254	-3.5 (inactive)	1.36 (inactive)	0.764 (inactive)
O=C(NCc1ccccc1)[C@@H]1c2ccccc2C(=O)N(CC23CC4CC(CC(C4)C2)C3)[C@H]1c1ccc(CO)cc1	-0.511	-0.092 (inactive)	-1.12 (inactive)	-0.139 (inactive)	-0.245 (inactive)	0.0739 (inactive)	-0.142 (inactive)	-0.179 (inactive)	-0.195	0.0623	0.149 (inactive)	0.794	-1.76	-3.43 (inactive)	-0.221 (inactive)	-0.338 (inactive)
